Several values for one entry are separate records, joined by “and”; a condition that tells them apart may be missing. Identical values can stand only once. Records with an inconclusive call do not appear. A call without a number means that no potency is given here. Activity calls are given as the source filed them. Calls follow the shape of the dose curve; as a rule, active = well fitted activation curve with a large enough effect in the repeat runs; inconclusive = weak or mixed curves; inactive = flat fitted curve, though single readings scatter.
Potency is read from the fitted curve at half-maximal effect.

The assay in a line: A CellTox Green Cytotoxicity Assay to monitor cytotoxicity in HEK293 cells - 16 hour (AID 1224888). Also: nearly all actives have a fitted effect of over 35% in size. The conditions noted are these: CellTox Green fluorescence; series mostly up to 76.8 µM. The text has this:
National Center for Advancing Translational Sciences [NCATS]
NIH Chemical Genomics Center [NCGC]
U.S. Environmental Protection Agency [EPA]
National Institutes of Environmental Health Sciences [NIEHS]
National Toxicology Program [NTP]
Cell-based models are critical for drug discovery. Determining the natural cytotoxic effects resulting from test compounds is an essential research activity. A CellTox Green Cytotoxicity Assay to monitor cytotoxicity in real time of continues cell culture during 40 hours of the compound treatment was used to screen Tox21 10K library compounds in Hek293 cells. CellTox Green Cytotoxicity Assay is a nonlytic, homogeneous, biofluorescent method to measure cytotoxicity in cell culture after experimental manipulation. The assay system uses a proprietary asymmetric cyanine dye that is excluded from viable cells but preferentially stains the dead cell's DNA. […] Viable cells produce no appreciable increases in fluorescence. Therefore, the fluorescence signal produced by the binding interaction with dead cell DNA is proportional to cytotoxicity.
The mixture of Hek293 cell suspension and reagents were dispensed at 600cells/6 ul/well in 1536-well tissue culture treated black solid bottom plates using a Multidrop dispenser. After the assay plates were incubated at a 37 C/5% CO2 incubator for 5 hours, 23 nL of compounds dissolved in DMSO, positive and negative controls was transferred to the assay plate by a pintool work station. The plates were incubated at 37 C for 40 hours. The fluorescence intensity were measured at 0h, 8h, 16h, 24h, 32h and 40h time points using ViewLux plate reader during compound treatment.
Take `CC(COc1ccccc1)N(CCCl)Cc1ccccc1` (stereo not given): the Potency result is “inactive”. With `CCN(CC)CCOc1ccc(/C(=C(\Cl)c2ccccc2)c2ccccc2)cc1` the figure was 35.4 µM (active); with `CCn1c2ccccc2c2cc(N)ccc21`, “inactive”. Turning to `CCCC(=O)c1ccccc1`, the Potency entry is “inactive”.

With `CC[C@@H](N)CO`, the Potency result is “inactive”. In the case of `CC(C)(C)NCC(O)c1cc(O)cc(O)c1` (stereo not given) it was “inactive”. For the compound `CC(C)CCCCCCc1ccc(O)cc1`, the Potency was 39.6 µM (active) and 38.9 µM (active).

Regarding `NC(=Nc1ccccc1)Nc1ccccc1`, the Potency entry is “inactive”. Turning to `COc1ccc(Cc2cnc(N)nc2N)cc1OC`, the Potency result was “inactive”. For `OCC(CO)N[C@H]1C[C@](O)(CO)[C@@H](O)[C@H](O)[C@H]1O`, the Potency entry is “inactive”. Turning to `O=C(Nc1ccccc1SSc1ccccc1NC(=O)c1ccccc1)c1ccccc1`, the Potency entry is “inactive”. With `CC1COC(=O)O1` (stereo not given) the entry was “inactive”; with `CCc1ccc(C(c2ccc(CC)cc2)C(Cl)Cl)cc1`, “inactive”. In the case of `C#CC(C)(CC)OC(=O)c1ccccc1C(=O)O` (stereo not given), the Potency entry was “inactive”. For `Oc1ccc(Cl)cc1Cc1cc(Cl)ccc1O`, the Potency result is “inactive”. In the case of `NCCCCCC(=O)O`, the Potency result was “inactive”. As for `COc1nc(C)nc(Cl)c1NC1=NCCN1`, the Potency entry was “inactive”. In the case of `CCCCCCCCCCCCCC[P+](CCCC)(CCCC)CCCC`, the Potency is 17.3 µM (active) and 19.5 µM (active). In the case of `O=C(O)c1cc(Cl)cc(Cl)c1` it was “inactive”. Regarding `COC(=O)[C@H]1[C@H]2C[C@@H]3c4[nH]c5cc(OC)ccc5c4CCN3C[C@H]2C[C@@H](OC(=O)c2cc(OC)c(OC)c(OC)c2)[C@@H]1OC`, the Potency result was “inactive”. Take `C=CC(=O)OCCCCCCOC(=O)C=C`: the Potency result was “inactive”.

On to `CNCCC(Oc1ccc(C(F)(F)F)cc1)c1ccccc1` (stereo not given), for which the Potency is 23.9 µM (active).

Turning to `Cc1occc(=O)c1OC(=O)C(C)C`, the Potency entry was “inactive”.

In the case of `Cc1cccc2n[nH]nc12`, the Potency result is “inactive”. Turning to `NC(N)=Nc1nc(CSCC/C(N)=N/S(N)(=O)=O)cs1`, the Potency entry is “inactive”. As for `CC1=CC(=O)c2ccccc2C1=O`, the Potency was 21.9 µM (active) and 26.8 µM (active). Turning to `COc1ccc(CCN(C)CCCC(C#N)(c2ccc(OC)c(OC)c2)C(C)C)cc1OC` (stereo not given), the Potency result was “inactive”. As to `C/C=C/c1ccc(OCC)c(O)c1`, the Potency result was “inactive”. `Cc1cc(C2(c3cc(C)c(O)cc3C)OS(=O)(=O)c3ccccc32)c(C)cc1O`: the Potency entry was “inactive”.

Turning to `CC(C)CCOCc1ccccc1`, the Potency result was “inactive”. Take `O=C1Nc2ccccc2C1(c1ccc(O)cc1)c1ccc(O)cc1`: the Potency entry is “inactive”. In the case of `Cc1cccc(O)c1C`, the Potency entry is “inactive”. In the case of `CCCCC(CC)COC(=O)CC(C(=O)OCC(CC)CCCC)S(=O)(=O)O` (stereo not given), the Potency was 19.5 µM (active). With `C=C(C)C(=O)O` the entry was “inactive”; with `Cc1cc(Cc2cc(C)cc(C(C)(C)C)c2O)c(O)c(C(C)(C)C)c1`, 49.2 µM (active). With `c1ccc2cc3c(ccc4ccccc43)cc2c1`, the Potency result was “inactive”. As for `CC(=O)Nc1ccc(C(=O)CCl)cc1`, the Potency result was “inactive”. Turning to `O=C(O)CCc1ccccc1`, the Potency result is “inactive”. For `CC(=O)O[C@]1(C(C)=O)CC[C@H]2[C@@H]3C[C@H](C)C4=CC(=O)CC[C@]4(C)[C@H]3CC[C@@]21C`, the Potency result was “inactive”. For the compound `CC(=O)CC(=O)Nc1ccc2[nH]c(=O)[nH]c2c1`, the Potency entry is “inactive”.
